Sampled rows, rich in hits. Any-hit rate of the full collection: about 4.8%.
ssDAF12 agonist = S. stercoralis DAF-12 nuclear receptor activators, primary screen, cell-based, luminescence, HEK293, GRIP1 co-expression, lit1-tk-luc. Nuclear hormone receptor DAF-12 (Strongyloides stercoralis). HEK293 ssDAF-12/GRIP1 lit1-tk-luc reporter; % of 3 µM dafachronic acid response. activation, % at 6.8 µM. 370,000 tested, 1% active. AID 652126, 2013;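 active means activation above the mean over all tested compounds plus 3 SD, cut at about 0.9% in these data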
DAX1 inh-1 = DAX1 (NR0B1) inhibitors on StAR promoter, primary screen, cell-based, luminescence, SF-1 (NR5A1), full-length DAX-1. HEK293T StAR-luciferase reporter, SF-1/DAX-1 repression relief. AID 652010, 2013. inhibition, % at 6.8 µM. 370,000 tested, 1.1% active;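 active means inhibition above the mean over all tested compounds plus 3 SD, cut at about 3.6% in these data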;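 further: higher inhibition means more luminescence from relief of DAX-1 repression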
DAX1 inh-2 = DAX1 (NR0B1) inhibitors, primary screen, cell-based, HEK293, Gal4-DAX1, luciferase luminescence; inhibition, % at 6.75 µM; HEK293 Gal4-DAX1 luciferase reporter; AID 504766, 2011; 340,000 tested, 0.99% active;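 active means inhibition above the mean over all tested compounds plus 3 SD, cut at about 4.2% in these data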;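 further: inhibition shows as a rise in luminescence from relieved DAX1 repression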
hgDAF12 agonist = H. glycines DAF-12 receptor agonists, primary screen, cell-based, luminescence, HEK293, GAL4 fusion, UAS-luciferase; Nuclear hormone receptor DAF-12 (Heterodera glycines), GAL4 fusion; 370,000 tested, 1.8% active; HEK293 GAL4-hgDAF12 UAS-luciferase reporter, agonist luminescence; normalized to butyrate control; activation, % at 6.8 µM;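 active means activation above a cutoff set at the mean of all screened compounds plus 3 SD, cut at about 10% in these data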
hcDAF12 agonist = H. contortus DAF-12 nuclear receptor activators, primary screen, cell-based, luminescence, HEK293, lit1-tk-luc reporter; HEK293 hcDAF-12 lit1-tk-luc reporter; 0% DMSO, 100% Δ7-dafachronic acid; activation, % at 6.8 µM; 370,000 tested, 1.4% active; AID 652067, 2013;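 active means activation above the mean of all tested compounds plus 3 SD, cut at about 5.5% in these data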
SMARCA2 act = SMARCA2 (BRM) function activators, primary screen, cell-based, luminescence, high throughput; 370,000 tested, 1% active; activation, % at 9.1 µM; AID 652017, 2013; MG213 cells, MMTV-luciferase reporter, dexamethasone, overnight; in the data active means activation above about 7.8%
hgDAF12 conf = H. glycines DAF-12 receptor agonists, confirmation, cell-based, luminescence, HEK293, GAL4-LBD fusion; shares compounds with hgDAF12 agonist; HEK293 GAL4-hgDAF12 luciferase reporter, agonist mode; percent of butyrate response; activation, % at 6.8 µM; 3,300 tested, 80% active; AID 743050, 2013;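 active means mean activation over triplicate wells above the hit cutoff derived from the earlier primary screen, cut at about 11% in these data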
LXRb DAF12 ctr = LXR agonists, Gal4 luciferase reporter, confirmation, counter-screen for hgDAF-12 agonist project, cell-based, luminescence, HEK293, H. glycines campaign; shares compounds with hgDAF12 agonist; 24 h; activation, % at 6.8 µM; 3,300 tested, under 10 active;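 active means mean activation of the triplicate above a set limit carried over from the primary screen, none filed active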
Target sequence (P55055 whole entry, looked up, the tested form may be a part): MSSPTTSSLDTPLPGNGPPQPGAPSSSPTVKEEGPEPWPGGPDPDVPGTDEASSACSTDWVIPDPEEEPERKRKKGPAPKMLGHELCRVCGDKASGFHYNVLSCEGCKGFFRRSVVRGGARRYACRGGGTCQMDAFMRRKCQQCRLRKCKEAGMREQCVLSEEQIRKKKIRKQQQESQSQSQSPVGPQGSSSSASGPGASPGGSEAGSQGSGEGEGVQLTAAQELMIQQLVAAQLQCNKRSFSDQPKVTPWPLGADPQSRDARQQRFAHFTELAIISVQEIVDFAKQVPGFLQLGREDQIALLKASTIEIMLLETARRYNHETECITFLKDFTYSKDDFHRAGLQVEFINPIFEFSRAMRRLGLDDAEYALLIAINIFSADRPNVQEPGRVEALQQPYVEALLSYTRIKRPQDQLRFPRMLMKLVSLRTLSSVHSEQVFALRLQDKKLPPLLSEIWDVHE
Large screens that a line does not name were inactive (follow-up assays come after a bar, where shown).

CCOC(=O)N/N=C\c1ccccc1OC/C=C/c1ccccc1	hgDAF12 agonist 14 | hgDAF12 conf inactive | LXRb DAF12 ctr inactive
N=c1oc2ccccc2cc1C(=O)NC1CCCCCC1	hgDAF12 agonist 14.0 | hgDAF12 conf 14.0 | LXRb DAF12 ctr inactive
CC(=O)NCCC1CCCCN1C(=O)c1cc(COc2cc(C)ccc2C)on1 (stereo not given)	hgDAF12 agonist 15.7 | hgDAF12 conf 13.3 | LXRb DAF12 ctr inactive
CCOC(=O)C1(Cc2ccccc2Cl)CCN(C(=O)c2cnccn2)CC1	hgDAF12 agonist 16 | hgDAF12 conf 11 | LXRb DAF12 ctr inactive
CC(/C=C/c1ccccc1F)=N\NC(=O)c1ccccc1	hgDAF12 agonist 14.5 | hgDAF12 conf inactive | LXRb DAF12 ctr inactive
Fc1ccc(-c2nc3ccccc3[nH]2)cc1	hgDAF12 agonist 18 | hgDAF12 conf 12 | LXRb DAF12 ctr inactive
CCc1ccc(NC(=O)N2CCC(c3ccccc3)C2)cc1 (stereo not given)	DAX1 inh-1 3.7, hgDAF12 agonist 18 | hgDAF12 conf 14 | LXRb DAF12 ctr inactive
CN(Cc1ccccc1)C(=O)c1ncn2c1C(=O)N(C)CC2	none
Cc1ccc(S(=O)(=O)Nc2c(C)n(C)n(-c3ccccc3)c2=O)cc1C(=O)NCc1ccccc1	none
CCC(O)(c1ccc(NC(=O)OC(C)(C)C)cc1)c1cc(OC)cc(OC)c1 (stereo not given)	none (no result: DAX1 inh-2)
Clc1ccccc1-c1nnc(-c2ccc3c(c2)OCO3)o1	hgDAF12 agonist 19, hcDAF12 agonist 5.8 | hgDAF12 conf 15 | LXRb DAF12 ctr inactive
Cc1cccc(NC(=O)CNC(=O)CCNC(=O)c2ccc(C(C)(C)C)cc2)c1C	none
Cc1nn(C)cc1CNC(=O)C1(C)CC1(Cl)Cl (stereo not given)	none
COc1ccccc1/C=N/Nc1nccnc1Cl	hgDAF12 agonist 13.8, hcDAF12 agonist 5.8 | hgDAF12 conf 10.5 | LXRb DAF12 ctr inactive
Cc1nc2c3ccccc3nc(NNC(=O)CCC(=O)N3CCCC(C)C3)n2n1 (stereo not given)	none
CSCC[C@H](NC(=O)N1CCn2c1nc1ccccc12)C(=O)NCc1ccco1	none
CN(C)c1ccc(C(=O)OCC(=O)c2ccc[nH]2)cc1	hgDAF12 agonist 14.5 | hgDAF12 conf 15.2 | LXRb DAF12 ctr inactive
O=c1[nH]c2ccccc2nc1-c1ccccc1	hgDAF12 agonist 15.8 | hgDAF12 conf inactive | LXRb DAF12 ctr inactive
NC(=O)N/N=C/c1ccccc1OC(=O)c1cc2ccccc2oc1=O	none
CN1CCN(c2ccc(NC(=O)COc3ccccc3)cc2Cl)CC1	hgDAF12 agonist 14.8 | hgDAF12 conf 14.4 | LXRb DAF12 ctr inactive
Cc1cc(C)cc(N(CC(=O)NCCSCc2ccccc2)S(C)(=O)=O)c1	none
Cc1cc2nc(-c3cccc(Br)c3)c(Cc3cccc(Cl)c3)n2c(C)c1Br	none (no result: DAX1 inh-2)
O=C(NCCSc1ccccc1)c1ccccc1F	hgDAF12 agonist 13.4, hcDAF12 agonist 5.8 | hgDAF12 conf 12.6 | LXRb DAF12 ctr inactive
CCN1CCN(c2ccc(NC(=O)c3cc(S(=O)(=O)N4CCCC4)ccc3Cl)cc2)CC1	none
COC(=O)c1ccc(-c2ccc(Cl)cc2)nc1C	DAX1 inh-1 4.3, hgDAF12 agonist 14 | hgDAF12 conf 20 | LXRb DAF12 ctr inactive
COc1ccc2c(c1OC)C(=O)N(c1cccc(C)c1)C2	ssDAF12 agonist 1.3, DAX1 inh-1 3.6, hgDAF12 agonist 13.3 | hgDAF12 conf 16.2 | LXRb DAF12 ctr inactive
COc1cccc(NC(=O)c2cnn(-c3ccccc3)c2C)c1	ssDAF12 agonist 1.2, hgDAF12 agonist 18, hcDAF12 agonist 6.3 | hgDAF12 conf 14 | LXRb DAF12 ctr inactive

Screening results as filed in PubChem BioAssay.
